Data: PubChem BioAssay (EPA / NIEHS)
Calls of active or inactive are those of the source. How the source made its calls: active means hit-call score of the fitted dose curve at least 0.9, where 1 is the maximum; inactive means score below 0.9.

The molecules below were run on CYP3A5 (gene 1577) (assay: LTEA_HepaRG_CYP3A5: Life Technologies and Expression Analysis (LTEA) Assay for CYP3A5 using HepaRG (AID 2283493)). Settings: mRNA level, 48 h; actives raise or lower the signal.
Procedure: LTEA_HepaRG is a cell based, multiplexed-readout assay that uses HepaRG, a human liver cell line, with measurements taken at 48 hours after chemical dosing on a 96-well plate.LTEA_HepaRG_CYP3A5 is one of 102 assay component(s) measured in the LTEA HepaRG cell culture assay. It is a marker of NR mediated metabolism.Data from the assay component LTEA_HepaRG_CYP3A5 was analyzed into 1 endpoint. This assay endpoint, LTEA_HepaRG_CYP3A5, was analyzed with bidirectional fitting relative to DMSO as the negative control and baseline of activity. Using a type of inducible reporter, measures of mRNA induction for gain or loss-of-signal activity can be used to understand regulation of transcription factor activity. To generalize the intended target to other relatable targets, this assay endpoint is annotated to the cyp intended target family, where the subfamily is xenobiotic metabolism.
A total of 1060 chemcials from the ToxCast library were tested in eight-point concentration-response experiments. Cell culture and cytotoxicity assays were conducted at Thermo Fisher Scientific's Custom Services facility (Madison, WI). A single lot of human HepaRG cells (Thermo Fisher Scientific, Frederick, MD) was used for the cell culture experiments. 96-well format collagen type I coated plates of human HepaRG cells were prepared using established methods. Briefly, cryopreserved HepaRG cells were thawed, plated at a density of approximately 100,000 cells/well in HepaRG Thaw, Plate, and General Purpose media (HPRG770, Thermo Fisher Scientific), and incubated for 48 hours. 0.5% DMSO was selected as vehicle control to balance the requisite need of DMSO in HepaRG cultures to maintain differentiation (for example, baseline metabolism, proportions of hepatocytes vs. cholangiocytes), while enabling further hepatic receptor pathway activation (for example, PXR and CAR) in response to chemical exposure. 48 hours after plating, the culture medium was replaced with HepaRG Serum-Free Incudtion Media. Cells were exposed to each test chemical in duplicate and maintained in CO2 incubators for another 48 hours. Chemical plates were thawed to room temperature and 200x concentrations of treatment groups were prepared. 8-point conentration-reponse curves were made with the highest exposure at 100 uM, followed by half-log dilutions, all in 0.5% DMSO. Each test plate contained variouse controls, induction positive controls (1mM phenobarbital), cytotoxicity positive controls ([…] aflatoxin B1), vehicle controls (0.5% DMSO), and total lysis controls (0.5% DMSO). Cell morphology images were taken using an Essen IncuCyte FLR automated microscope, with six 96-well plates imaged in about 24 minutes. Images were captured and exported and JPEG files. Spent culture media was transfered to black-well plates for the LDH assay, and remaining media was sorted at -80 C for later use. Cells were treated with RLT buffer and frozen until shipped for gene expression analysis. Total RNA was isolated from the cell suspension in 75 uL of Buffer RLT (Qiagen, Germantown, MD 20874) by Quintiles/Expression Analysis (Durham, NC) using a custom isolation procedure. Total RNA from each plate well was transferred to a preamplification plate. Fluidigm's 96.96 Dynamic ArrayTM (Fluidigm, Amsterdam, the Netherlands) technology was used for gene expression analyses by quantitative reverse transcription polymerase chain reaction (qRT-PCR, performed by Quintiles/Expression Analysis, Durham, NC)89. Standard TaqManTM Assays (Applied Biosystems/ThermoFisher Scientific, Foster City, CA) were used to assess the expression of 93 genes selected based on their selectivity and sensitivity to important hepatic receptors known to be modulated by environmental chemicals; importance in human hepatocyte functionality; and hepatotoxicity. […]

Row | SMILES | outcome | AC50
1 | S=C1NCCN1 | inactive | 
2 | C[N+]1(C)CCCCC1 | inactive | 
3 | CCc1cccc(CC)c1N(COC)C(=O)CCl | inactive | 
4 | N#CSCSC#N |  | 50 µM (active)
5 | CC[C@H](C)[C@H]1O[C@]2(C=C[C@@H]1C)C[C@@H]1C[C@@H](C/C=C(\C)[C@@H](O[C@H]3C[C@H](OC)[C@@H](O[C@H]4C[C@H](OC)[C@@H](NC)[C@H](C)O4)[C@H](C)O3)[C@@H](C)/C=C/C=C3\CO[C@@H]4[C@H](O)C(C)=C[C@@H](C(=O)O1)[C@]34O)O2 |  | 22.7 µM (active)
6 | CNC(=O)ON=C(SC)C(=O)N(C)C | inactive | 
7 | COc1cccc(C(=O)NN(C(=O)c2cc(C)cc(C)c2)C(C)(C)C)c1C | inactive | 
8 | CC(C1CC1)C(O)(Cn1cncn1)c1ccc(Cl)cc1 (stereo not given) | inactive | 
9 | CN(C)C(=O)Nc1cccc(C(F)(F)F)c1 | inactive | 
10 | CCOP(=S)(OCC)Oc1ccc([N+](=O)[O-])cc1 | inactive | 
11 | O=C(O)c1cc(Oc2ccc(C(F)(F)F)cc2Cl)ccc1[N+](=O)[O-] |  | 50 µM (active)
12 | Cc1nn(-c2cc(NS(C)(=O)=O)c(Cl)cc2Cl)c(=O)n1C(F)F | inactive | 
13 | CC1(C(=O)Nc2ccc(O)c(Cl)c2Cl)CCCCC1 | inactive | 
14 | CCC(=NOC/C=C/Cl)C1=C(O)CC(C2CCOCC2)CC1=O (stereo not given) | inactive | 
15 | Cc1ccn2nc(S(=O)(=O)Nc3c(F)cccc3F)nc2n1 | inactive | 
16 | CCOP(=O)(NC(C)C)Oc1ccc(SC)c(C)c1 (stereo not given) | inactive | 
17 | CCCCN(CC)c1c([N+](=O)[O-])cc(C(F)(F)F)cc1[N+](=O)[O-] | inactive | 
18 | CSc1nc(NC(C)C)nc(NC(C)C)n1 | inactive | 
19 | CCOP(=S)(Oc1cnc(C(C)(C)C)nc1)OC(C)C (stereo not given) | inactive | 
20 | CSC1=N[C@@](C)(c2ccccc2)C(=O)N1Nc1ccccc1 | inactive | 

Row | SMILES | outcome | AC50
21 | CCOP(=S)(OCC)Oc1cc(C)nc(C(C)C)n1 | inactive | 
22 | CCOP(=S)(OCC)OC(Cl)C(Cl)(Cl)Cl (stereo not given) | inactive | 
23 | CC(C)N(C(=O)SCC(Cl)=C(Cl)Cl)C(C)C | inactive | 
24 | COc1ccc(C(=CC(=O)N2CCOCC2)c2ccc(Cl)cc2)cc1OC | inactive | 
25 | COc1cc(OC)nc(Sc2cccc(Cl)c2C(=O)O)n1 | inactive | 
26 | CNC(=O)Oc1cccc2c1OC(C)(C)O2 | inactive | 
27 | CNC(=O)ON=C(C)SC | inactive | 
28 | CC1=NNC(=O)N(/N=C/c2cccnc2)C1 | inactive | 
29 | CCC(=O)Nc1ccc(Cl)c(Cl)c1 | inactive | 
30 | Nc1c(Cl)cc([N+](=O)[O-])cc1Cl |  | 27.5 µM (active)
31 | CCc1cccc(C)c1N(C(=O)CCl)C(C)COC (stereo not given) | inactive | 
32 | CCC(CC)Nc1c([N+](=O)[O-])cc(C)c(C)c1[N+](=O)[O-] | inactive | 
33 | CCc1cnc(C2=NC(C)(C(C)C)C(=O)N2)c(C(=O)O)c1 (stereo not given) | inactive | 
34 | CN(C)NC(=O)CCC(=O)O | inactive | 
35 | CNc1cnn(-c2cccc(C(F)(F)F)c2)c(=O)c1Cl | inactive | 
36 | CCOC(=O)CC(SP(=O)(OC)OC)C(=O)OCC (stereo not given) | inactive | 
37 | C#CCC1=C(C)C(OC(=O)C2C(C=C(C)C)C2(C)C)CC1=O (stereo not given) | inactive | 
38 | C[Si](Cn1cncn1)(c1ccc(F)cc1)c1ccc(F)cc1 | inactive | 
39 | O=c1ccc(=O)[nH][nH]1 | inactive | 
40 | C#CC(C)(C)NC(=O)c1cc(Cl)cc(Cl)c1 | inactive | 
